# Source: PubChem BioAssay (NCATS)
# Inconclusive results are not listed. Activity calls are given as the source filed them. Unless noted, the call rests on the fitted dose curve; in most records, active means well fitted curve in the direction sought with a large enough effect; inconclusive means small, poorly fitted or top-dose-only effect, or another doubt; inactive means no such curve, though single readings can be large; an effect the other way counts as inactive or inconclusive.
# Legend:
# [1] = qHTS to identify inhibitors of the type 1 interferon - major histocompatibility complex class I in skeletal muscle: primary screen against the NCATS Mechanism Interrogation Plate v5.0 (MIPE) Libary (AID 1347411); further: nearly all actives have a fitted effect of over 65% in size;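 on activity change, negative = inhibition: plate controls were vehicle for no effect and reference inhibitor for full effect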
# Outline: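 Immortalized human myoblasts (C25cl48) with HiBit knocked into endogenous HLA-B*08:01 were stimulated with 4 ng/ml IFN-beta and given compounds in 11-point 1:3 titration from 46 uM. After 24 h at 37 C, lytic HiBiT luminescence was read.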
# [2] = Primary qHTS for inhibitors of nuclear receptor binding SET domain protein 2 (NSD2) in an isogenic RCH-ACV NSD2 p.E1099K mutant (9B) (AID 1645876); further: nearly all actives have a fitted effect of over 70% in size
# [3] = Primary qHTS for inhibitors of nuclear receptor binding SET domain protein 2 (NSD2) in an RCH-ACV wild type WT cells (2C) (AID 1645877); further: nearly all actives have a fitted effect of over 70% in size
# [4] = biological target: Glutathione peroxidase 1 (Homo sapiens) (UniProt P07203); assay: Primary qHTS Assay for Inhibitors of Recombinant Selenoprotein Glutathione Peroxidase 1 (GPX1) (AID 1845191); further: nearly all actives have a fitted effect of over 65% in size
# Outline: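 Recombinant GPX1 (10 nM final) was preincubated with compound for 30 min at room temperature, then reacted with 1 mM GSH, 0.5 mM CHP, 0.5 mM NADPH and 100 nM glutathione reductase; NADPH fluorescence (340/450 nm) was read at 0 and 15 min.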
# [5] = biological target: Phospholipid hydroperoxide glutathione peroxidase GPX4 (Homo sapiens) (UniProt P36969); assay: Primary qHTS Assay for Inhibitors of Recombinant Selenoprotein Glutathione Peroxidase 4 (GPX4) (AID 1845192); conditions: outcome: dose series up to 50 µM unless noted; further: nearly all actives have a fitted effect of over 65% in size; on activity change, negative = inhibition: series mostly up to about 50 µM; on the % scale 0 is the no-effect control and ±100 the full control effect
# Outline: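 GR-coupled readout: 100 nM GR, 1 mM GSH, 0.5 mM NADPH; NADPH fluorescence (ex 340/em 450 nm) read at t=0 and after 15 min RT. GPX4 200 nM, preincubated 30 min with compound; substrate 0.5 mM CHP.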
# [6] = qHTS drug screen for cell cycle checkpoint inhibitors in PARPi-resistant BRCA-mutant ovarian cancer cell lines. (AID 1963452; calls by dose curve); conditions: PEO1/OlaR viability, CellTiter-Glo luminescence, 96 h; for Z-AUC: stronger effect = lower value
# Outline: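 PEO1, PEO4 and PEO1/OlaR ovarian cancer cells, 600 per well, exposed 96 h at 37C to a dilution series. Viability read by CellTiter-Glo luminescence, normalized to DMSO and empty wells; activity summarized as Z-AUC.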
# [7] = measured here: PEO1 parental Z-AUC
# Potency means the concentration at half of the fitted maximal effect.
# Sequence of Glutathione peroxidase 1 (Homo sapiens) (P07203 whole entry, looked up): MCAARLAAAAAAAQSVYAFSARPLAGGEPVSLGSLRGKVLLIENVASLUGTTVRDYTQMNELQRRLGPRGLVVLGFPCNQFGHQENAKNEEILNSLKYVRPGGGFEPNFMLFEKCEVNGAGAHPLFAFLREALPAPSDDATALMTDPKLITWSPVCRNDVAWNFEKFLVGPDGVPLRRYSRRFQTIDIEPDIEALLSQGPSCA
# Sequence of Phospholipid hydroperoxide glutathione peroxidase GPX4 (Homo sapiens) (P36969 whole entry, looked up): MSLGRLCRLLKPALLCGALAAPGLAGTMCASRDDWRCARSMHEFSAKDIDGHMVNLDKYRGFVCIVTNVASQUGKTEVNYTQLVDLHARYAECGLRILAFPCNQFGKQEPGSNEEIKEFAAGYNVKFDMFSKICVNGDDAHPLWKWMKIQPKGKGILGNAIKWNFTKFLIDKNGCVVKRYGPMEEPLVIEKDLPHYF
SMILES,Potency [1],Potency [2],Potency [3],Potency [4],Potency [5],Z-AUC [6],"Z-AUC [6, 7]",Z-AUC ([6]; measured here: PEO4 Z-AUC),"activity change, negative = inhibition [1]",outcome [4],outcome [5],Potency [6],"activity change, negative = inhibition [5]"
Cc1c(F)cccc1NC(=O)Nc1ccc(Cl)c(S(=O)(=O)[C@H]2CCCNC2)c1O,inactive,inactive,inactive,inactive,inactive,1.68 (inactive),1.25,1.41,,,,,
O=C1NC(=O)[C@@H](c2cn3c4c(cccc24)CCC3)[C@@H]1c1c[nH]c2ccccc12,inactive,1320 nM (active),1050 nM (active),inactive,inactive,0.925 (inactive),0.797,0.765,,,,,
Cn1cc(-c2nc(N[C@@H]3CCCC[C@@H]3N)c(F)c3c2C(=O)NC3)cn1,,662 nM (active),590 nM (active),,,0.172 (inactive),0.884,0.422,-16.3% [at 5.1 µM] (inactive),inactive [at 4.49 µM],inactive [at 4.52 µM],,
COc1cc(OC)c(/C=C/S(=O)(=O)Cc2ccc(OC)c(OP(=O)(O)O)c2)c(OC)c1,inactive,37.2 nM (active),33.2 nM (active),inactive,inactive,,-2.04,-2.09,,,,49 nM (active),
O=C(Nc1cnn2ccc(N3CCC[C@@H]3c3cc(F)ccc3F)nc12)N1CC[C@H](O)C1,inactive,inactive,inactive,inactive,inactive,1.28 (inactive),1.7,1.78,,,,,
C=CCN1C[C@H](C(=O)N(CCCN(C)C)C(=O)NCC)CC2c3cccc4[nH]cc(c34)C[C@H]21 (some centres not stated),inactive,inactive,inactive,inactive,inactive,-0.809 (inactive),-0.35,-0.259,,,,,
CN1C(=O)[C@@H](NC(=O)c2n[nH]c(Cc3ccccc3)n2)COc2ccccc21,inactive,inactive,inactive,inactive,inactive,-0.646 (inactive),-0.812,-0.659,,,,,
CCN(CC)C(=O)Cc1csc(NS(=O)(=O)c2cccc(Cl)c2C)n1,inactive,inactive,inactive,inactive,inactive,0.874 (inactive),0.835,0.952,,,,,
O=C1CC[C@H](N2Cc3c(OCc4ccc(CN5CCOCC5)cc4)cccc3C2=O)C(=O)N1,inactive,16.6 nM (active),33.2 nM (active),inactive,inactive,1.34 (inactive),1.06,1.23,,,,,
[2H]c1nc(C)nc([2H])c1-c1cc(NC[C@@H](C)c2cccc3c(C(=O)NC)ccnc23)ncn1,inactive,inactive,inactive,inactive,inactive,1.38 (inactive),1.26,1.18,,,,,
C=CC(=O)Nc1cccc(Oc2nc(Nc3ccc(N4CCN(C)CC4)c(F)c3)nc3[nH]ccc23)c1,20800 nM (active),1480 nM (active),1320 nM (active),inactive,inactive,-1.38 (inactive),-0.613,-0.658,,,,,
CN(C)C/C=C/C(=O)Nc1cc2c(Nc3ccc(F)c(Cl)c3)ncnc2cc1O[C@H]1CCOC1,16500 nM (active),2350 nM (active),1860 nM (active),inactive,inactive,-1.12 (inactive),-0.735,-1.62,,,,,
C[C@H](NC(=O)CCC(F)(F)F)C(=O)N[C@@H]1C(=O)N(CCO)c2ncccc2-c2ccccc21,inactive,inactive,inactive,inactive,inactive,-0.268 (inactive),0.166,-0.664,,,,,
CNC(=O)Cn1cc(-c2ccc3c(c2)C(F)CC32NC(=O)N(CC(=O)N(Cc3ccc(F)cc3)C(C)C(F)(F)F)C2=O)cn1 (configuration not stated),inactive,83.3 nM (active),132 nM (active),inactive,inactive,0.772 (inactive),0.67,0.562,,,,,
CCn1c(=O)c(-c2ccc(-c3cncc(C)n3)cc2Cl)cc2cnc(NCCC3CCN(C)CC3)nc21,,1180 nM (active),1320 nM (active),,,1.53 (inactive),0.823,1.06,-29.5% [at 5.1 µM] (inactive),inactive [at 4.49 µM],,,-3.33% [at 4.52 µM] (inactive)
COC(=O)C1=C(C)NC(c2ncc(F)cc2F)=N[C@H]1c1ccc(F)cc1Cl,20800 nM (active),14800 nM (active),13200 nM (active),inactive,inactive,0.0263 (inactive),0.182,1.13,,,,,
O=C(O)CC(C(=O)O)n1c(O)c(C2=c3cc(Br)ccc3=NC2=O)sc1=S (configuration not stated),inactive,inactive,inactive,5150 nM (active),10100 nM (active),1.23 (inactive),0.91,1.08,,,,,
Cc1ccc(NS(=O)(=O)c2cccc(C#N)c2)c2[nH]cc(C#N)c12,inactive,372 nM (active),417 nM (active),inactive,inactive,-0.908 (inactive),-1.02,-1.95,,,,,
CNCCn1c(=O)c2cc(OC)c(OC)cc2c2cnc3cc4c(cc3c21)OCO4,,9.6 nM (active),6 nM (active),,,,-3.24,-2.15,-8.45% [at 8.44 µM] (inactive),inactive [at 9.52 µM],inactive [at 9.73 µM],7.1 nM (active),
